One test deals with Klebsiella pneumoniae. The note with it: Concentration 32 ug.mL-1, ASSAY_TEST Inhibition of Bacterial Growth, detection method Absorption (OD600), MEDIA CAMHB, plate type 384well, NBS, CORNING #3640, time 18 hr.
The next test deals with Candida albicans. As to conditions: 32 ug/mL.
Another test has as its system Cryptococcus neoformans. As to conditions: Concentration 32 ug.mL-1, ASSAY_TEST Inhibition of Fungal Growth, detection method Resazurin, Absorption (OD600-OD570), plate type 384well, NBS, CORNING #3640.

“And” between values parts separate entries of the source, which are not always exact repeats. Equal entries are not always repeated. Measured potencies and affinities stand elsewhere.

Take `N#CCC(=O)c1ccccc1`: the Inhibition with Klebsiella pneumoniae was 12.74%; in the test on Candida albicans, 10.4%; in the test on Cryptococcus neoformans it was -3.25%.

For `CNCc1cn(C)c2ccc(OC)cc12.Cl`, the Inhibition is 11.42% with Klebsiella pneumoniae, 1.37% in the test on Candida albicans and -1.31% in the test with Cryptococcus neoformans.

Regarding `COc1ccc(C=C(C#N)C#N)cc1OC`, the Inhibition is 6.42% in the test on Klebsiella pneumoniae, 0.87% in the test with Candida albicans and -1.94% in the test on Cryptococcus neoformans.

As for `NNC(=O)c1cccnc1` [NICOTINIC ACID HYDRAZIDE], the Inhibition with Klebsiella pneumoniae was 3.91%; with Candida albicans, 1.56%; in the test with Cryptococcus neoformans it was -4.91%.

`NNCCCc1c[nH]c2ccccc12.O=C(O)/C=C/C(=O)O`: the Inhibition came out at 10.99% in the test with Klebsiella pneumoniae, 1.63% with Candida albicans and 4.26% with Cryptococcus neoformans.

For the compound `CCOC(=O)c1cc2cc(OC(=O)NC3CCN(Cc4ccccc4)CC3)ccc2[nH]1`, the Inhibition in the test on Klebsiella pneumoniae was 1.99%; with Candida albicans it was 0.56%; with Cryptococcus neoformans it was -41.14%.

As for `O=C(CBr)NCc1ccccc1`, the Inhibition in the test with Klebsiella pneumoniae turned out to be 15.98%; in the test with Candida albicans, 10.2%; in the test on Cryptococcus neoformans, 6.35%.

With `CCOC(=O)C1=C(OC)OC(=O)CC1c1ccccc1` (configuration not stated), the Inhibition was 18.96% with Klebsiella pneumoniae, 1.67% with Candida albicans and -58.88% with Cryptococcus neoformans.

As to `CN1CC=C(c2cccn2C)CC1.Cl`, the Inhibition in the test on Klebsiella pneumoniae was 8.46%; in the test with Candida albicans it was 3.38%; in the test on Cryptococcus neoformans, -2.75%.

With `Nc1c2c(nc3ccccc13)CCN(Cc1ccccc1)C2`, the Inhibition in the test on Klebsiella pneumoniae was 4.75%; in the test with Candida albicans, -0.35%; in the test with Cryptococcus neoformans it was -78.39%.

For `C#CCN(C)Cc1cc2cc(OCc3ccc(OC(=O)N(C)C)c4ncccc34)ccc2n1C`, the Inhibition in the test with Klebsiella pneumoniae was -0.57%; with Candida albicans, 1.92%; in the test with Cryptococcus neoformans, -64.25%.

With `Cc1ccc(S(=O)(=O)N2[C@H]3CC[C@@H]2CC3)cc1`, the Inhibition in the test with Klebsiella pneumoniae is 13.85%; with Candida albicans it was 3.38%; in the test on Cryptococcus neoformans, -10.99%.

Regarding `C#CCN1CCc2nc(N)c(C#N)c(-c3ccccc3)c2C1`, the Inhibition is 13.26% and 8.28% with Klebsiella pneumoniae (32 ug/mL); 1.84% and 1.59% with Candida albicans; -44.69% and -39.47% with Cryptococcus neoformans (32 ug/mL).

Regarding `C#CCN(C)Cc1cc2cc(OC(=O)N(C)C)ccc2n1C`, the Inhibition is -2.9% with Klebsiella pneumoniae, 3.66% with Candida albicans and -26.57% with Cryptococcus neoformans.

Consider `C#CCN1CCc2nc3ncccc3c(N)c2C1.Cl`, for which the Inhibition was 8.58% with Klebsiella pneumoniae, 2.69% in the test on Candida albicans and -56.71% in the test on Cryptococcus neoformans.

For the compound `COc1cc(C2C(C#N)=C(N)Oc3c2ccc2ccccc32)cc(OC)c1OC` (configuration not stated), the Inhibition in the test on Klebsiella pneumoniae was 3.14%; with Candida albicans it was -0.44%; with Cryptococcus neoformans, -3.68%.

For `Cl.ClCCN1CCCCC1`, the Inhibition with Klebsiella pneumoniae was 11.31%; with Candida albicans, 4.96%; in the test on Cryptococcus neoformans, -9.27%.

For the compound `CC1CC(=O)Nc2nc3c(c(N)c21)CCCC3` (configuration not stated), the Inhibition in the test on Klebsiella pneumoniae is 14.16%; in the test on Candida albicans it was 2.93%; in the test with Cryptococcus neoformans, -54.55%.

For the compound `Cc1ccc(C=C(C#N)C#N)cc1`, the Inhibition is 9.23% in the test with Klebsiella pneumoniae, 0.34% with Candida albicans and -5.46% in the test with Cryptococcus neoformans.

As to `NNC(=O)c1cn(Cc2ccccc2)c2ccccc12`, the Inhibition with Klebsiella pneumoniae was 10.74%; with Candida albicans, 0.77%; in the test with Cryptococcus neoformans, 3.84%.

For `Cc1nc(N)c(C#N)cc1C(=O)O`, the Inhibition was -3.56% in the test on Klebsiella pneumoniae, 1.23% in the test on Candida albicans and -34.98% in the test with Cryptococcus neoformans.

On to `C#CCN1CCc2nc3nc(OC)c(C#N)cc3c(N)c2C1`, for which the values for the Inhibition in the test on Klebsiella pneumoniae, in the test on Candida albicans and in the test with Cryptococcus neoformans were 9.96%, 0.5% and -73.36%, respectively.

In the case of `C#CCN(C)Cc1cc2cc(OCCCC3CCN(Cc4ccc(OC(=O)N(C)C)c5ncccc45)CC3)ccc2n1C`, the Inhibition was 4.78% in the test on Klebsiella pneumoniae, 5.51% with Candida albicans and -77.63% in the test on Cryptococcus neoformans.

Turning to `N#CC(C#N)=Cc1ccc(Cl)cc1`, the Inhibition with Klebsiella pneumoniae is 17.25%; in the test on Candida albicans, 0.02%; with Cryptococcus neoformans, -1.11%.

In the case of `CCOC(=O)c1cn(Cc2ccccc2)c2ccccc12`, the Inhibition was 3.42% in the test with Klebsiella pneumoniae, -1.33% in the test on Candida albicans and -2.24% in the test with Cryptococcus neoformans.

For `Cl.ClCCN1CCCC1`, the figures for the Inhibition in the test on Klebsiella pneumoniae, in the test on Candida albicans and in the test with Cryptococcus neoformans were 3.45%, 5.34% and -1.83%, respectively.

As for `COc1ccc2c(c1)cc(C[N+](C)(C)C)n2C.[I-]`, the Inhibition was 16.42% in the test on Klebsiella pneumoniae, 1% in the test with Candida albicans and -0.09% in the test on Cryptococcus neoformans.

Take `O=C(N1[C@H]2CC[C@@H]1C(c1nnn[nH]1)C2)C(F)(F)F` (some centres not stated): the results for the Inhibition in the test with Klebsiella pneumoniae, in the test on Candida albicans and in the test on Cryptococcus neoformans were 13.67%, 1.81% and -32.17%, respectively.

In the case of `OCC(Cc1cnc[nH]1)NCc1ccccc1` (configuration not stated), the Inhibition in the test with Klebsiella pneumoniae came to 4.01%; with Candida albicans, 0.31%; with Cryptococcus neoformans, 1.68%.

`N#Cc1cc(C#N)c(N2C3CCC2CC3)nc1N`: the Inhibition in the test with Klebsiella pneumoniae was -5.68%; in the test with Candida albicans, 3.02%; in the test on Cryptococcus neoformans, -1.32%.

For `Cc1ccccc1C=C(C#N)C#N`, the Inhibition is -3.33% in the test on Klebsiella pneumoniae, -0.55% in the test on Candida albicans and -4.61% in the test with Cryptococcus neoformans.

On to `[N-]=[N+]=NCC(=O)c1ccc(Br)cc1`, for which the Inhibition in the test on Klebsiella pneumoniae was 7.99%; in the test with Candida albicans, 3.1%; in the test on Cryptococcus neoformans, -9.49%.

Take `CN1CC=C(c2cccn2C)CC1`: the Inhibition is 7.84% in the test with Klebsiella pneumoniae, 3.67% with Candida albicans and -4.6% in the test on Cryptococcus neoformans.

`CCOC(=O)C1=C(C)NC(=O)CC1c1ccccc1` (configuration not stated): the Inhibition was 18.92% in the test on Klebsiella pneumoniae, 2.43% with Candida albicans and -58.04% with Cryptococcus neoformans.

For the compound `Nc1c2c(nc3c1C(c1ccccc1)CC(=O)N3)CCCC2` (configuration not stated), the Inhibition is 11.64% in the test with Klebsiella pneumoniae, 1% in the test with Candida albicans and -63.29% with Cryptococcus neoformans.

Take `C#CCN1CCc2nc3nc(Cl)c(C#N)cc3c(N)c2C1`: the Inhibition in the test with Klebsiella pneumoniae was 7.38%; with Candida albicans, 0.36%; with Cryptococcus neoformans, -89.58%.

Consider `CCOC(=O)C1=C(C)OC(=O)CC1c1ccccc1` (configuration not stated), for which the Inhibition was 8.11% with Klebsiella pneumoniae, 4.72% with Candida albicans and -25.58% in the test on Cryptococcus neoformans.

For `CCOc1nc2nc(C)c(C(=O)O)cc2c(-c2ccccc2)c1C#N`, the Inhibition in the test on Klebsiella pneumoniae was 7.3%; in the test with Candida albicans, 1.34%; in the test on Cryptococcus neoformans it was -54.07%.

On to `CN(C)C(=O)Oc1ccc(CCl)c2cccnc12`, for which the Inhibition in the test on Klebsiella pneumoniae was 13.45%; in the test with Candida albicans it was 4.55%; in the test on Cryptococcus neoformans, -46.72%.

These data come from ChEMBL document CHEMBL4513135, “CO-ADD screening of IQOG CSIS (Spain) compounds”.
